Compound activity as filed in PubChem.
In the library only some 0.92% were active in any assay of this set; here they are far more common.
RecA splice inh – blocks M. tuberculosis RecA intein splicing | P9WHJ3 | cell-free RecA intein splicing, fluorescence | 290,000 tested, 0.75% active | inhibition, % (no concentration beside the values); in the data active means inhibition above about 30%; inconclusive means no clear call, values can overlap the other calls
Mtb UGM inh – Mtb UDP-galactopyranose mutase inhibition. P9WIQ1. purified UGM, fluorescence polarization probe displacement. inhibition, % at 10 µM. 320,000 tested, 0.06% active; in the data active means inhibition above about 10%, passing the limit was not always enough; inconclusive means no clear call, values can overlap the other calls
Target sequence (P9WIQ1 whole entry, looked up): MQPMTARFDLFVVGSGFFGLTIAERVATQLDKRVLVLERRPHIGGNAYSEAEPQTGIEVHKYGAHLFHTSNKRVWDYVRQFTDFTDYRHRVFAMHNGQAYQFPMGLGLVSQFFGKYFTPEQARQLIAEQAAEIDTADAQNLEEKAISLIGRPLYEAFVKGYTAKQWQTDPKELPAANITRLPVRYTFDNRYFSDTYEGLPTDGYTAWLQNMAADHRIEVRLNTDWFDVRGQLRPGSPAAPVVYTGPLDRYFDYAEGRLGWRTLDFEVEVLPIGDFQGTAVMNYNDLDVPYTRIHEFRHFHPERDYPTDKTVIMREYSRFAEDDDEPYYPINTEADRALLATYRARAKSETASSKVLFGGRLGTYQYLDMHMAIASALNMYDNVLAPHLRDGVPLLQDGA
Mtb bLac sens – beta-lactam sensitization of Mtb H37Rv; AID 434955; 330,000 tested, 0.27% active; M. tuberculosis H37Rv growth with meropenem, percent inhibition; inhibition, % at 25 µM;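 further: growth measured after seven days incubation then overnight dye step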
Rv3671c inh – inhibitors of M. tuberculosis serine protease Rv3671c; AID 2606; P9WHR9; 320,000 tested, 0.048% active; inhibition, % at 5.96 µM; in the data active means inhibition above about 38%;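 further: extracellular domain of Rv3671c used as enzyme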
FadD28 binding – M. tuberculosis FadD28 bisubstrate binding inhibition; inhibition, % at 12.5 µM; AID 588549; 360,000 tested, 0.22% active; FadD28 bisubstrate probe binding, fluorescence polarization; in the data active means inhibition above about 8.5%, passing the limit was not always enough; inconclusive means no clear call, values can overlap the other calls
Mtb hypoxia inh – Mtb hypoxia fluorescent reporter inhibition; M. tuberculosis hypoxia-regulated fluorescent reporter, fluorescence; fluorescence inhibition, % (no concentration beside the values); 300,000 tested, 0.1% active; in the data active means fluorescence inhibition mostly above about 23%, no sharp cut-off; inactive means mostly below about 17%
GFP chromophore – counter-screen: blocks GFP chromophore formation; cell-free GFP chromophore formation, fluorescence; EC50, µM; 2,100 tested, 83% active; shares compounds with RecA splice inh
Of the large screens only hits and unclear results are named; the others gave an inactive call (follow-up assays come after a bar, where shown). Unless noted, how the calls were made is not given here.

Nc1c(-c2ccccc2)c(CSc2nc3ccccc3[nH]2)nn1-c1cccc(C(=O)O)c1	none (no result: Mtb hypoxia inh)
Cc1cc(=O)n(CCCc2ccccc2)[nH]1	RecA splice inh 92 | GFP chromophore 8
Cc1c(C(=O)NNc2c(Cl)cccc2Cl)n(C)oc1=O	none
N#C/C(=C/c1ccc(-c2ccc(S(N)(=O)=O)cc2)o1)C(=O)Nc1ccccc1	none
C=CCOC(=O)C1=C(C)NC(=O)NC1c1ccc(OC(=O)c2ccco2)c(OC)c1 (stereo not drawn)	RecA splice inh 31 | GFP chromophore inactive
CCN(CC)C(=O)c1ccc2c(c1[N+](=O)[O-])C(=O)c1ccccc1C2=O	RecA splice inh 42 (no result: FadD28 binding, Mtb hypoxia inh) | GFP chromophore inactive
O=C(OCn1ncc(Cl)c(Cl)c1=O)c1ccc(F)cc1	RecA splice inh 75 (no result: FadD28 binding, Mtb hypoxia inh) | GFP chromophore 8.1
CCn1nc(/C=C/c2ccccc2)nc2c(=O)n(C)c(=O)nc1-2	RecA splice inh 79 (no result: Mtb UGM inh, Mtb bLac sens, Rv3671c inh) | GFP chromophore 0.31
COc1cccc2c1-c1c(O)cccc1C2=O	none
CS(=O)(=O)Nc1ccc(C(=O)NCCc2ccccc2)cc1	none
N#Cc1c(N2CCCC2)nc(N)c2c(N)nc(N3CCCC3)cc12	RecA splice inh 58 | GFP chromophore 0.24
COc1cc(/C=C2/SC(=S)N(Cc3ccccc3)C2=O)ccc1OCC(=O)O	RecA splice inh 37 (no result: Mtb hypoxia inh) | GFP chromophore 33
CCOc1cc(CNc2ccc(O)cc2)ccc1OCc1ccc(Cl)cc1Cl	RecA splice inh 40 (no result: Mtb hypoxia inh) | GFP chromophore inactive
O=[N+]([O-])c1c(NCCCO)cc(SCc2ccco2)c2nonc12	RecA splice inh 65 | GFP chromophore 27
CCn1c(CSc2nnc(-c3ccncc3)n2CCOC)nc2cc(C(=O)O)ccc21	none
Cc1ccc(NC2=C(Cl)C(=O)OC2OC(=O)c2ccco2)c(C)c1 (stereo not drawn)	Mtb bLac sens inconclusive (no result: RecA splice inh, Mtb hypoxia inh)
CCOC(=O)c1cnc(N)nc1C(F)(F)F	RecA splice inh 61 | GFP chromophore inactive
O=C(OCn1ncc(Cl)c(Cl)c1=O)c1ccccc1Cl	RecA splice inh 89 | GFP chromophore 5.2
Cc1ccc(CSCC2Nc3ccc(C(=O)N4CCN(c5cccc(C)c5)C(C)C4)cc3NC2=O)cc1 (stereo not drawn)	none (no result: FadD28 binding, Mtb hypoxia inh)
CC(NC(=O)/C(C#N)=C/c1ccc([N+](=O)[O-])o1)c1ccccc1 (stereo not drawn)	RecA splice inh 47 (no result: Mtb hypoxia inh) | GFP chromophore inactive
CNC(=O)NC(=O)CSc1nnc(C(F)(F)F)n1C	none
COc1cc(NS(=O)(=O)c2ccc(Nc3nc(-c4ccccn4)cs3)cc2)nc(OC)n1	none
CCn1c(Cl)c(C=O)s/c1=N\S(=O)(=O)c1ccccc1	RecA splice inh 89 (no result: Mtb hypoxia inh) | GFP chromophore 15
CCN1C(=O)c2cccc3c(Cl)ccc(c23)C1=O	none
O=C1c2ccccc2C(=O)c2c1ncn2-c1ccccc1	RecA splice inh 37 | GFP chromophore inactive
Cc1ccc(-n2cccc2/C=C2\C(=N)N3N=C(C(C)C)SC3=NC2=O)cc1	none
COc1ccc(C(=O)Nc2ccncc2)cc1[N+](=O)[O-]	RecA splice inh 39 (no result: Rv3671c inh) | GFP chromophore inactive
COc1ccc(C(C)=O)cc1CN1C(=O)C(C)N(c2ccc(C)cc2)C1=O (stereo not drawn)	none
Cc1oc(/N=C/c2cccc([N+](=O)[O-])c2)c(C#N)c1C	none (no result: Mtb hypoxia inh)
Oc1[nH]c2ccc(Br)cc2c1N=NC(=S)Nc1ccc(F)cc1	none
O=C(NCCCNC(=O)C(F)(F)C(F)F)C(F)(F)C(F)F	none (no result: RecA splice inh)
O=C1/C(=C\c2ccc(O)cc2)SC(=S)N1Cc1ccccc1	none (no result: Mtb hypoxia inh)
Cn1cnc([N+](=O)[O-])c1Sc1nc2ccccc2[nH]1	none
Cc1ccc(-c2nc(CN3CCCC(C(=O)N4CCOCC4)C3)c(C)o2)cc1 (stereo not drawn)	RecA splice inh 44 | GFP chromophore inactive
COc1ccc(/C(=C\Nc2ccc(C)c(C)c2)C(C)=O)cc1OC	none
O=S(=O)(N[C@H]1C[C@@H](NS(=O)(=O)OCC(Cl)(Cl)Cl)C2CCCCC21)OCC(Cl)(Cl)Cl (stereo partly drawn)	RecA splice inh 32 (no result: Mtb hypoxia inh) | GFP chromophore inactive
COc1cc(/C=C(\C#N)c2nc3ccc(C)cc3[nH]2)c([N+](=O)[O-])cc1OC	none (no result: Mtb hypoxia inh)
O=C(Oc1ccc(N2C(=O)C3C4CCC(C4)C3C2=O)cc1)c1ccco1 (stereo not drawn)	RecA splice inh 30 | GFP chromophore inactive
Cn1c(/N=C/c2c(O)ccc3ccccc23)nc2ccccc21	RecA splice inh 73, Mtb bLac sens inconclusive (no result: Mtb hypoxia inh) | GFP chromophore 9.1
Cc1ccc(SCc2cc(=O)n(C)[nH]2)cc1	RecA splice inh 95 | GFP chromophore 19
CCc1nnc(NN=Cc2ccccc2F)n1N	none (no result: RecA splice inh, Mtb UGM inh, Mtb bLac sens, Rv3671c inh, FadD28 binding)
Cc1ccc(-c2cc(=O)[nH][nH]2)c(C)c1	RecA splice inh 95 | GFP chromophore 2.9
CCOc1cc(/C=C2/SC(=S)N(Cc3ccccc3)C2=O)ccc1O	RecA splice inh 33 | GFP chromophore 28
N#CC1=C(N)C(C#N)(C#N)C(c2cccnc2)C2CN(C(=O)OCc3ccccc3)CC=C12 (stereo not drawn)	RecA splice inh 45 | GFP chromophore 4.4
Cn1ccnc1Sc1cc(NCCCO)c([N+](=O)[O-])c2nonc12	RecA splice inh 67 (no result: Mtb hypoxia inh) | GFP chromophore 14
Cc1cccc(-c2nsc(SCC(=O)Nc3cc(C)on3)n2)c1	none
O=C1NC(=S)S/C1=C/c1ccc(OC(=O)c2ccco2)cc1	none (no result: Mtb hypoxia inh)
CC(C)(C)C(=O)Cn1ncc(Cl)c(Cl)c1=O	none (no result: Mtb UGM inh, Mtb bLac sens, Rv3671c inh)
CCc1nnc(N/N=C/c2cc(Br)c(O)cc2O)n1N	RecA splice inh 40 (no result: Mtb hypoxia inh) | GFP chromophore 32
Cc1ccc(-c2csc3nc[nH]c(=O)c23)c(C)c1	none
O=C(CN1C(=O)c2cccc3cccc1c23)N1CCN(Cc2ccc3c(c2)OCO3)CC1	none (no result: Mtb hypoxia inh)
CC(=O)OCCNc1cc(SCc2ccco2)c2nonc2c1[N+](=O)[O-]	RecA splice inh 78 | GFP chromophore 11
O=C(Cc1ccccc1)N1CCC(C(=O)N2CCN(c3ccc(F)cc3)CC2)CC1	none
Cc1ccc(NC(=O)c2sc3ncnc(N4CCN(c5ccccn5)CC4)c3c2C)c(C)c1	RecA splice inh 73 (no result: Mtb hypoxia inh) | GFP chromophore inactive
COC(=O)c1cc(C)nc2c1C(=O)C(=O)C=C2N1CCOCC1	RecA splice inh 96, FadD28 binding inconclusive | GFP chromophore 0.97
Nc1[nH][nH]c(=O)c1N=Nc1cccc(Cl)c1	none
CCOc1ccccc1CNc1ccc(O)cc1	RecA splice inh 82 (no result: Mtb UGM inh, Mtb bLac sens, Rv3671c inh) | GFP chromophore 23
O=C(CCl)N1CCN(S(=O)(=O)c2ccc3ccccc3c2)CC1	RecA splice inh 76 | GFP chromophore 28
O=[N+]([O-])c1c(NCCCO)cc(N2CCCCCC2)c2nonc12	none
CC(C)NC(=O)/C(=C/c1ccco1)c1ccccc1	none (no result: Mtb hypoxia inh)
Oc1ccc(NC(=S)N=Nc2c(O)[nH]c3ccc(Br)cc23)cc1	RecA splice inh 67 (no result: Mtb UGM inh, Mtb bLac sens, Rv3671c inh) | GFP chromophore inactive
O=c1[nH]c(C2CCN(S(=O)(=O)c3ccc([N+](=O)[O-])cc3)CC2)nc2c1nnn2Cc1ccccc1	none
